Reference: PubChem BioAssay (NCI)
The panel holds about 83,000 compounds, 20% with a hit somewhere; the sample as a whole holds those more often.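 Activity criterion: percent growth below 10, measured after cells in 96-well plates were exposed to a single compound concentration for 48 hours.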 Calls of active or inactive are those of the source.

What follows are compounds tested on OVCAR-3 ovarian (assay: NCI-60 one-dose screen, 48 h (100 = growth as untreated, 0 = no growth, -100 = all killed)). Conditions: 10 µM unless noted.

Row | Structure (SMILES) | growth
1 | NC(=O)N1CCOCC1 | 103% (inactive)
2 | N#Cc1ccc(OC(=O)Nc2c(Cl)cc(Cl)cc2Cl)cc1 | 112% (inactive)
3 | CCOC(=O)/C(C)=C\c1ccc(OC)c(OC)c1 | 103% (inactive)
4 | O=S(Cc1ccccc1)/C(=C/NC(=S)Nc1ccccc1)c1ccccc1 (centres undefined) | 105% (inactive)
5 | C/C(=N\O)c1ccccn1 | 106% (inactive)
6 | CC(C)NC(=O)OCc1c(COC(=O)NC(C)C)c(-c2ccc(Cl)cc2)n2c1CCC2 | 66% (inactive)
7 | CC(=O)NNC(=S)/N=C\C(C(=O)c1ccccc1)=C(/O)c1ccccc1 | 109% (inactive)
8 | C=CCS(C)(=O)=O | 108% (inactive)
9 | O=C(NCc1ccccc1)c1cccc([N+](=O)[O-])c1 | 106% (inactive)
10 | c1ccc(-c2ccc3ccccc3c2)cc1 | 103% (inactive)
11 | Cc1ccccc1NC(=O)Oc1ccc(Cl)cc1C(=O)c1ccccc1 | 95.3% (inactive)
12 | CCC(C)c1c(N)n(S(=O)(=O)c2ccc(C)cc2)oc1=O (centres undefined) | 118% (inactive)
13 | O=Cc1c(O)c2ccccc2[nH]c1=O | 134% (inactive)
14 | COC(=O)c1ccccc1C(=O)c1c(C)cc(C)cc1C | 103% (inactive)
15 | N=C(N)c1nn(C2OC(CO)C(O)C2O)c2nc[nH]c(=O)c12 (centres undefined) | -51.9% (active)
16 | COc1cccc(C(=O)O)c1OC | 106% (inactive)
17 | O=C(O)c1cc(I)ccc1O | 116% (inactive)
18 | CC(=O)NNC(=S)N/C=C/c1c(C)ccc([N+](=O)[O-])c1[N+](=O)[O-] | 103% (inactive)
19 | NNc1ncnc2c1ncn2C1OC(CO)C(O)C1O (centres undefined) | 9.24% (active)

Row | Structure (SMILES) | growth
20 | C=CCNC(=S)N/C=C(/C(=O)c1ccccc1)c1ccccc1 | 112% (inactive)
21 | Cc1ccc(C2CCCCC2)cc1Br | 104% (inactive)
22 | OCCc1ccc(Cl)cc1 | 105% (inactive)
23 | C/C(O)=C(/C=N/C(=S)Nc1ccccc1)C(=O)Nc1ccccc1C | 105% (inactive)
24 | CC1(C)OC(=O)CC1=O | 113% (inactive)
25 | CN(C)CCOC(=O)Nc1ccc(Cc2ccc(NC(=O)OCCN(C)C)cc2)cc1 | 90.4% [100 µM] (inactive)
26 | O=c1nc(Nc2cccc(Cl)c2)oc2cc(Cl)oc(=O)c12 | 51.6% (inactive)
27 | OCCNc1ccccc1 | 105% (inactive)
28 | O=C(Oc1ccccc1Cl)c1ccc(Cl)cc1Cl | 107% (inactive)
29 | COc1cc(OC)c2cc(C(=O)c3ccc(C#N)cc3)c(=O)oc2c1 | 107% (inactive)
30 | CC(C)C1CCC(C)C(O)C1 (centres undefined) | 105% (inactive)
31 | O=C(NC1CCCCC1)c1ccc(Cl)cc1 | 102% (inactive)
32 | O=C1C=Cc2ccccc2/C1=C/c1[nH]c(=O)[nH]c1O | -32.3% (active)
33 | NC(CO)(CO)c1ccccc1 | 97.5% (inactive)
34 | Nc1cc(N)ncn1 | 112% (inactive)
35 | S=C(Sc1ccc(Cl)cc1)Sc1ccc(Cl)cc1 | -64.7% (active)
36 | CCOc1ccc(C(=O)O)cc1 | 115% (inactive)
37 | COc1cccc(C(=O)NNC(=O)c2cccc3ccccc23)c1 | 121% (inactive)

The compounds below were run on HS 578T breast in the same assay as above. Conditions: 10 µM unless noted.

Row | Structure (SMILES) | growth
38 | NC(=O)N1CCOCC1 | 113% (inactive)
39 | N#Cc1ccc(OC(=O)Nc2c(Cl)cc(Cl)cc2Cl)cc1 | 106% (inactive)
40 | CCOC(=O)/C(C)=C\c1ccc(OC)c(OC)c1 | 108% (inactive)
41 | O=S(Cc1ccccc1)/C(=C/NC(=S)Nc1ccccc1)c1ccccc1 (centres undefined) | 114% (inactive)
42 | C/C(=N\O)c1ccccn1 | 95.5% (inactive)
43 | CC(C)NC(=O)OCc1c(COC(=O)NC(C)C)c(-c2ccc(Cl)cc2)n2c1CCC2 | 73.6% (inactive)
44 | CC(=O)NNC(=S)/N=C\C(C(=O)c1ccccc1)=C(/O)c1ccccc1 | 106% (inactive)
45 | C=CCS(C)(=O)=O | 89.2% (inactive)
46 | O=C(NCc1ccccc1)c1cccc([N+](=O)[O-])c1 | 91.2% (inactive)
47 | c1ccc(-c2ccc3ccccc3c2)cc1 | 84.5% (inactive)
48 | Cc1ccccc1NC(=O)Oc1ccc(Cl)cc1C(=O)c1ccccc1 | 84.3% (inactive)
49 | CCC(C)c1c(N)n(S(=O)(=O)c2ccc(C)cc2)oc1=O (centres undefined) | 130% (inactive)
50 | O=Cc1c(O)c2ccccc2[nH]c1=O | 106% (inactive)
51 | COC(=O)c1ccccc1C(=O)c1c(C)cc(C)cc1C | 100% (inactive)
52 | N=C(N)c1nn(C2OC(CO)C(O)C2O)c2nc[nH]c(=O)c12 (centres undefined) | -19.4% (active)
53 | COc1cccc(C(=O)O)c1OC | 88.9% (inactive)
54 | O=C(O)c1cc(I)ccc1O | 111% (inactive)
55 | CC(=O)NNC(=S)N/C=C/c1c(C)ccc([N+](=O)[O-])c1[N+](=O)[O-] | 108% (inactive)
56 | NNc1ncnc2c1ncn2C1OC(CO)C(O)C1O (centres undefined) | 53% (inactive)

Row | Structure (SMILES) | growth
57 | C=CCNC(=S)N/C=C(/C(=O)c1ccccc1)c1ccccc1 | 103% (inactive)
58 | Cc1ccc(C2CCCCC2)cc1Br | 96.4% (inactive)
59 | OCCc1ccc(Cl)cc1 | 95% (inactive)
60 | C/C(O)=C(/C=N/C(=S)Nc1ccccc1)C(=O)Nc1ccccc1C | 94.8% (inactive)
61 | CC1(C)OC(=O)CC1=O | 96.6% (inactive)
62 | CN(C)CCOC(=O)Nc1ccc(Cc2ccc(NC(=O)OCCN(C)C)cc2)cc1 | 73.1% [100 µM] (inactive)
63 | O=c1nc(Nc2cccc(Cl)c2)oc2cc(Cl)oc(=O)c12 | 62.3% (inactive)
64 | OCCNc1ccccc1 | 101% (inactive)
65 | O=C(Oc1ccccc1Cl)c1ccc(Cl)cc1Cl | 93.8% (inactive)
66 | COc1cc(OC)c2cc(C(=O)c3ccc(C#N)cc3)c(=O)oc2c1 | 82.1% (inactive)
67 | CC(C)C1CCC(C)C(O)C1 (centres undefined) | 93.5% (inactive)
68 | O=C(NC1CCCCC1)c1ccc(Cl)cc1 | 106% (inactive)
69 | O=C1C=Cc2ccccc2/C1=C/c1[nH]c(=O)[nH]c1O | -6.84% (active)
70 | NC(CO)(CO)c1ccccc1 | 95.5% (inactive)
71 | Nc1cc(N)ncn1 | 96.2% (inactive)
72 | S=C(Sc1ccc(Cl)cc1)Sc1ccc(Cl)cc1 | 7.84% (active)
73 | CCOc1ccc(C(=O)O)cc1 | 95.3% (inactive)
74 | COc1cccc(C(=O)NNC(=O)c2cccc3ccccc23)c1 | 114% (inactive)
